High-throughput results: PubChem BioAssay, Sanford-Burnham Center for Chemical Genomics
KKLEB cytotox – reduces viability of KKLEB cystic fibrosis airway cells | KKLEB CF airway cells viability, ATPlite luminescence, overnight; hits give low values; cells stimulated with P. aeruginosa culture filtrate | activity change (cytotoxicity), % at 5 µM | 0.36% of 360,000 active;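 active = corrected activity change at or below -50% at 5 µM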
TRAIL sens C8 – caspase-8 TRAIL sensitization; 1% of 360,000 active; inhibition (viability loss, TRAIL sensitization), % at 10 µM; NB7+C8 cells + TRAIL, ATPlite viability luminescence; AID 624354;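 active = compounds causing at least 50% loss of cell viability in the single-dose screen, relative to plate controls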
HIF-2a block – HIF-2a inhibition | 786-0 RCC cells HIF-2a reporter, luciferase luminescence, overnight | inhibition, % at 18.8 µM | 0.72% of 360,000 active;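 active = inhibition of the luminescence signal of 40% or more relative to plate controls, in a single-dose primary screen at 18.75 µM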
PPC-1+TRAIL kill – kills PPC-1 cancer cells in the presence of TRAIL; PPC-1 cells + TRAIL, ATPLite viability luminescence; cell killing (% activity), % at 4 µM or 5 µM; 0.41% of 220,000 active;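 active = cell killing above 50% in the first pass at 4 µM, then a duplicate retest at 5 µM averaging 50% or more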;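 note: plate controls were cells with TRAIL plus DMSO for no effect and medium-only wells lacking cells for full effect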
CF NFkB inh – cystic fibrosis NF-kB activation inhibition | KKLEB NF-kB-GFP reporter, PAF-induced, GFP fluorescence overnight | inhibition, % at 5 µM | 0.86% of 360,000 active | AID 588850;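 active = at least 50% inhibition at 5 µM, scaled per plate between neutral and stimulator controls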;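 note: PAF is a Pseudomonas aeruginosa culture filtrate used as stimulus; plate controls were PAF-stimulated DMSO wells for no effect and unstimulated DMSO wells for full effect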
Peg3 prom inh – inhibitors of Peg3 promoter; HeLa PEG-Prom luciferase reporter, luminescence, overnight; inhibition, % at 20 µM; 1.7% of 360,000 active;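 active = inhibition of at least 50% at 20 µM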
* hit, by the source's call; . = not tested or not shown. Hits are enriched below; roughly 3.1% of the tested compounds scored in any of these assays.

SMILES	KKLEB cytotox	TRAIL sens C8	HIF-2a block	PPC-1+TRAIL kill	CF NFkB inh	Peg3 prom inh
CC(=O)N(C)C1=Nc2ccc(Cl)cc2C(c2ccccc2)=[N+]([O-])C1	-24	-9	-2	.	28	6
COC1CC2C=C(C)C=CC=CC(=O)NC(c3ccccc3)CC=CCCC(O)CC(=O)C2=C1O (stereo not given)	-85*	97*	77*	.	91*	98*
CCOc1cc(CNCCc2c[nH]c3ccccc23)cc(Cl)c1OC	0	20	23	-6	8	62*
CN(C)c1ccc(C=C2C(=O)NC(=S)NC2=O)cc1	2	-11	25	.	24	89*
COc1ccc(-n2c(/C=C/c3ccc(O)c(O)c3)nc3ccccc3c2=O)cc1	-11	35	18	.	-30	55*
O=[N+]([O-])c1cccc(NP(=O)(N2CC2)N2CC2)c1	11	-3	8	.	-24	10
CC(C)CCNC(=O)c1c(N)n(Cc2ccc3c(c2)OCO3)c2nc3ccccc3nc12	-9	12	-2	9	10	45
Nc1ncnc2c1ncn2[C@@H]1O[C@H](COP(=O)(O)CP(=O)(O)O)[C@@H](O)[C@H]1O	-3	-1	-27	.	-4	-11
Cc1cc(NC(=O)CCl)no1	0	-9	14	26	-23	17
CN1C2CCC1C(COC(=O)c1ccccc1)C(O)C2 (stereo not given)	8	11	14	5	-17	4
C/C=C1\NC(=O)[C@@H](NC(=O)[C@H](CCc2ccc(O)cc2)NC(=O)[C@H](C)NC(=O)[C@H](O)CO)[C@@H](C)OC(=O)[C@H](C(C)C)NC(=O)[C@H](Cc2ccc(O)cc2)N(C)C(=O)[C@H](Cc2ccccc2)N2C(=O)C(CC[C@H]2O)NC1=O (stereo not given in full)	10	-16	4	.	-6	-15
CCCCCSc1cc(OC)c(CCN)cc1OC	0	17	-2	18	-2	-15
COC1/C=C/C=C(\C)Cc2cc(O)c(Cl)c(c2)N(C)C(=O)CC(OC(=O)C(C)C)C2(C)OC2C(C)C2CC1(O)NC(=O)O2 (stereo not given)	-23	9	35	.	58*	-22
C=C1C(=O)O[C@@H]2C[C@@H](C)[C@@H]3C=CC(=O)[C@@]3(C)[C@@H](OC(=O)CC(=O)O[C@H]3[C@@H]4C(=C)C(=O)O[C@@H]4C[C@@H](C)[C@@H]4C=CC(=O)[C@]43C)[C@H]12	-37	95*	97*	-17	80*	105*
Oc1c(Br)c(Br)c(Br)c(Br)c1Br	-7	1	-38	.	48	48
CN1C(=O)/C(=C\c2ccc(N3CCCCCC3)cc2)C(=O)NC1=S	-5	7	-19	3	6	78*
CCC1CN1P(=O)(c1ccccc1)N1CC1CC (stereo not given)	-2	6	3	.	18	-4
Cc1c(O)ccc(C(=O)CN2CC(C)OC(C)C2)c1O (stereo not given)	3	-8	-4	.	14	9
Cc1ccc(N2C(=O)NC(=O)/C(=C\C=C\c3ccco3)C2=O)cc1	-6	7	42*	-4	52*	47
COC1C(O)C(C)OC(OC2CCC3(C)C(CCC4C3C(O)CC3(C)C(C5=CC(=O)OC5)CCC43O)C2)C1O (stereo not given)	-41	68*	74*	.	86*	100*
CC1CC(C)(O)CC(C(O)CC2CC(=O)NC(=O)C2)C1=O (stereo not given)	0	23	55*	.	91*	96*
Cc1nc2cc(C(F)(F)F)ccc2n1C1CCN(Cc2nnnn2Cc2ccc3c(c2)OCO3)CC1	-24	58*	10	17	17	24
COC(=O)C1=C(c2cccc(C#N)c2)C[C@@H]2CC[C@H]1N2C(=O)NCCOc1ccc(OC)cc1	-4	-11	9	.	-10	5
CN1/C(=C\C=C\C2=[N+](C)c3ccc4ccccc4c3C2(C)C)C(C)(C)c2ccccc21	.	.	.	66*	.	.
CN=C1CN(O)C(c2ccccc2)c2cc(Cl)ccc2N1 (stereo not given)	4	1	14	.	2	5
SMILES	KKLEB cytotox	TRAIL sens C8	HIF-2a block	PPC-1+TRAIL kill	CF NFkB inh	Peg3 prom inh
O=C1NC(=O)C(=Cc2ccc(-c3ccc(S(=O)(=O)N4CCOCC4)cc3)o2)C(=O)N1	-13	-7	3	.	-12	-15
CCC(COC(=O)NC)NC(=O)Oc1cccc(C)c1 (stereo not given)	2	-10	4	28	2	15
O=C(O)c1ccc(N=Cc2c(O)n(Cc3ccc(F)cc3)c(=O)[nH]c2=O)cc1	6	4	12	7	-13	1
C=C1C(C)C2C(Cc3ccccc3)NC(=O)C23C(OC(C)=O)C=CC(C)(O)CC(C)CC=CC3C1O (stereo not given)	-67*	6	10	.	53*	-16
COc1ccc2[nH]c(C)c(CCNCc3cn(C)c4ccccc34)c2c1	-19	21	9	.	39	87*
C=C1[C@@H](C)[C@H]2[C@H](Cc3ccccc3)NC(=O)[C@]23OC(=O)/C=C/[C@H](O)CCC[C@@H](C)C/C=C/[C@H]3[C@@H]1O	-37	42	-15	35	81*	64*
Cc1cc(N(CCCl)CCCl)ccc1C=NNC(=O)Cc1cc(=O)oc2cc(O)ccc12	0	16	-9	.	0	31
Clc1ccc2c(c1)C(OC1CN3CCC1CC3)c1ccccc1CS2 (stereo not given)	-10	27	25	12	1	97*
O=C1NC(=O)C(=Cc2cn(CCOc3ccc4c(c3)OCO4)c3ccccc23)C(=O)N1	-19	19	13	-25	-4	64*
N#CC12CNCC1CN=N2 (stereo not given)	16	-15	14	1	-35	8
C#C[C@]1(O)CC[C@H]2[C@@H]3CCC4=Cc5nc6nc7ccccc7n6cc5C[C@]4(C)[C@H]3CC[C@@]21C	26	28	21	.	-22	66*
O=c1[nH]c2ccccc2n1C1CCN(C(c2ccccc2OC(F)(F)F)c2nnnn2Cc2ccccc2)CC1 (stereo not given)	-54*	9	-51	.	82*	92*
O=C1NC(=O)C(=Cc2c(Cl)cccc2Cl)C(=O)N1	-38	20	26	.	59*	15
Cc1cccc(C)c1OP(N)(=O)OCC(F)(F)F (stereo not given)	3	11	8	16	-8	-6
O=C1NC(=O)C(=Cc2ccc(-c3ccc(Cl)cc3)o2)C(=O)N1	2	13	14	.	-3	102*
CCOC(=O)C1(c2ccccc2)CCN(CCC(=O)Nc2cccc(Br)c2)CC1	2	19	9	.	0	59*
Cc1cccc(C)c1-n1nnnc1C(c1cccc2ccccc12)N1CCC(n2c(=O)[nH]c3ccccc32)CC1 (stereo not given)	-8	7	-10	.	26	43
Cc1ccc2c(C)c3ccc4ccccc4c3c[n+]2c1	6	18	0	.	-126	55*
